In all, about 200,000 compounds went through this assay and about 18,000 (9%) were called active. No stated cut-off is given here; in the data, active means inhibition above about 50%; inactive means the rest. The full list was thinned out, with actives kept by preference. Where a SMILES comes first, the peptide text is derived from it. The star is where a group is joined. OPac = O=C(CO*)c1ccccc1; Bz = O=C(c1ccccc1)*

The nature of the assay: antileishmanial activity against promastigotes – primary screen (AID 1063).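 Further: promastigotes grown with compound for 44 hours at 28 °C.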 To be noted: Leishmania major promastigotes, resazurin fluorescence viability; at 10 µM; active compounds read high. In general terms: The colour change of resazurin is a common sign of viable cells or microbes.
The term inhibition denotes the change of the read-out against control, counted positive when it falls. Consider `CC(=O)NC1C(Oc2ccc(C=O)cc2)OC(COC(C)=O)C(OC(C)=O)C1OC(C)=O` (stereo unspecified), for which the inhibition was -1.48% (inactive).

With `N=c1c2c3c(sc2ncn1N)CCCCC3`, the inhibition was -0.23% (inactive).

With `CN(CC(=O)NCCc1ccccc1)S(=O)(=O)c1cnc[nH]1`, the inhibition was 57.7% (active).

For the compound `Cc1cc(C)n(CCNCc2c(C(=O)N3C[C@@H](C)O[C@@H](C)C3)nc3ccc(Cl)cn23)n1`, the inhibition was -6.81% (inactive).

For the compound `CC[N+]1(CC)CC2=Cc3ccccc3CC2C1` (stereo unspecified), the inhibition was -4.49% (inactive).

Turning to `Cc1cccc2cc(CN(Cc3cccs3)C(c3nnnn3C3CCCC3)C(C)C)c(=O)[nH]c12` (stereo unspecified), the inhibition was 90.3% (active).

`O=C(CNC(=O)c1ccccc1)NCC(=O)OCC(=O)c1ccccc1` (Bz-Gly-Gly-OPac): the inhibition was -9.69% (inactive).

For the compound `COc1cc(OC)cc(-c2nc(=S)n3ccsc3n2)c1`, the inhibition is -3.3% (inactive).

As for `CSc1ccc(C(=O)C2CCCN(C(=O)c3ccc(C)nc3)C2)cc1` (stereo unspecified), the inhibition was -4.42% (inactive).

In the case of `Cc1cccc(N(CC(O)CN(C)C)S(=O)(=O)c2ccccc2)c1` (stereo unspecified), the inhibition is 95.9% (active).

Turning to `O=S(=O)(Nc1ccccn1)c1cccc(S(=O)(=O)c2ccc(Cl)cc2)c1`, the inhibition is -10.8% (inactive).

Take `COc1cc(/C=N\NC(=O)c2nonc2N)c(OC)cc1Br`: the inhibition was -4.69% (inactive).

Turning to `CCOC(=O)CN1CCC(c2ccccc2)CC1`, the inhibition is -3.4% (inactive).

Take `O=C(NC1CCCCC1)c1cc([N+](=O)[O-])ccc1N1CCOCC1`: the inhibition was -6.49% (inactive).

Turning to `CN(C)CCCn1c(SCCN2C(=O)c3ccccc3C2=O)nc2ccccc2c1=O`, the inhibition is -2.2% (inactive).

For `O=C(c1cccc(S(=O)(=O)N2CCCC2)c1)N(Cc1ccco1)C1CCS(=O)(=O)C1` (stereo unspecified), the inhibition was -2.42% (inactive).

With `CCC(C)NC(=O)CN(C1CCCCC1)S(C)(=O)=O` (stereo unspecified), the inhibition was 1.28% (inactive).

Take `COc1ccccc1C1=Nc2cccc3cccc(c23)N1`: the inhibition is 69.7% (active).

In the case of `COc1cc(/C=C/C(=O)OCC(=O)N2CCOCC2)ccc1OCC#N`, the inhibition was -11.6% (inactive).

For `CS(=O)(=O)N(Cc1ccc(Cl)cc1)c1ccc(C(=O)NCCSCc2ccco2)cc1`, the inhibition was 53.3% (active).

`CCOC(=O)c1cc2n(c1N)-c1ccccc1C2=O`: the inhibition was 1.96% (inactive).

Consider `CC(CNc1ccc([N+](=O)[O-])c2cccnc12)Nc1c([N+](=O)[O-])cc(C(F)(F)F)cc1[N+](=O)[O-]` (stereo unspecified), for which the inhibition is 76.9% (active).

Take `CSc1nc2ccc(S(=O)(=O)N3CCc4ccccc43)cc2s1`: the inhibition was 0.05% (inactive).

With `Cc1cc(C)cc(C(=O)N(CCc2ccccc2)C2=CC3CCC(C2)N3C)c1` (stereo unspecified), the inhibition was 3.61% (inactive).

As for `CC(=O)Nc1ccc(NC(=O)COc2ccc(S(=O)(=O)NC(C)c3ccccc3)cc2)cc1` (stereo unspecified), the inhibition is -0.2% (inactive).

For `Cc1onc(-c2ccccc2Cl)c1C(=O)OCC(=O)c1ccccc1`, the inhibition is 88% (active).

On to `CSc1cccc(NC(=S)N(Cc2ccccc2)Cc2ccccn2)c1`, for which the inhibition is 17.4% (inactive).

As to `CSc1ncccc1C(=O)N1CCCC(CCC(=O)NCc2ccccc2F)C1` (stereo unspecified), the inhibition was -5.49% (inactive).

With `COc1cccc(NC(=O)Nc2nnc(N3CCCCC3C)s2)c1` (stereo unspecified), the inhibition is 3.59% (inactive).

Take `CC1(C)OC(=O)C(=CSc2ccc(C(C)(C)C)cc2)C(=O)O1`: the inhibition is -9.81% (inactive).

For the compound `CC(Sc1nnnn1C)C(=O)NC(=O)NC1CCCCC1` (stereo unspecified), the inhibition is -2.91% (inactive).

As for `CN(CCc1ccccn1)C(=O)CCC1CCCN(Cc2ccccc2OC(F)F)C1` (stereo unspecified), the inhibition was 67.9% (active).

As for `Cn1c(C(=O)NCCN2CCc3ccccc3C2)cc2c(=O)[nH]c3ccccc3c21`, the inhibition is 11.6% (inactive).

As to `CC(=O)c1cccc(NC(=O)[C@@H](NC(N)=O)C(C)C)c1`, the inhibition was 6.23% (inactive).

Turning to `N#Cc1ccc(-c2nc3cc(C#N)c(C#N)cc3nc2-c2ccccc2)cc1C#N`, the inhibition was 59% (active).

In the case of `NC(=O)Cn1nc([N+](=O)[O-])nc1Oc1ccc(Br)cc1`, the inhibition was 33.2% (inactive).

Turning to `COCC(C)n1c(C)cc(C(=O)COc2ccc(C)nc2[N+](=O)[O-])c1C` (stereo unspecified), the inhibition is 3.94% (inactive).

Take `Cc1cc(C(=O)OC(C)C(=O)Nc2cccc(S(=O)(=O)N3CCOCC3)c2)c(C)o1` (stereo unspecified): the inhibition is 99.7% (active).

Regarding `CCCc1[nH]nc2c1C(c1c(C)nn(-c3ccccc3)c1Cl)C(C#N)=C(N)O2` (stereo unspecified), the inhibition is 8.77% (inactive).

Turning to `COc1ccc(CNc2c(CO)cnc3c2cnn3C)cc1`, the inhibition is -4.57% (inactive).

For `CCOc1ccc(NC(=O)NNC(=O)c2ccc(Cl)cc2Cl)cc1`, the inhibition was -5.16% (inactive).

For `O=C(CCC1CCCN(C(=O)Cc2ccc(F)cc2)C1)N1CCN(c2ccccn2)CC1` (stereo unspecified), the inhibition is 0.87% (inactive).

Regarding `CC(=O)NCCc1nc2cc(NC(=O)c3ccccc3)ccc2n1C`, the inhibition was -4.08% (inactive).

`CCOc1ccc(-n2c(SCC(=O)NC3CCS(=O)(=O)C3)nnc2-c2cccnc2)cc1` (stereo unspecified): the inhibition is -3.53% (inactive).

Turning to `CCOP(=O)(OCC)C(Nc1ccc([N+](=O)[O-])cc1)c1ccc(Cl)cc1` (stereo unspecified), the inhibition was 36.9% (inactive).

As for `COc1cccc(Nc2nnc(SCC(=O)N3CC(C)OC(C)C3)s2)c1` (stereo unspecified), the inhibition was 51.2% (active).

`N#C/C(=C1\CCCN1)c1nc(-c2ccccc2)cs1`: the inhibition is 4.05% (inactive).

As for `Cc1[nH]c(=O)c(C(=O)/C=C/c2ccccc2)c2c1CCCC2`, the inhibition is 98.8% (active).

For `COc1ccc(Nc2ncc(F)c(N3CCOCC3)n2)cc1`, the inhibition is 19.7% (inactive).

On to `c1ccc2c(c1)CSc1sccc1C2=C1CCNCC1`, for which the inhibition was 58.3% (active).

For `Cc1ccccc1-n1cc(CNC(=O)CC2C(=O)NCCN2C/C=C/c2ccccc2)cn1` (stereo unspecified), the inhibition is -1.38% (inactive).

Consider `NC(=O)c1ccc(N2CCOCC2)nc1`, for which the inhibition is 2.59% (inactive).

On to `Cc1ccccc1OCCC(=O)OCC(=O)NC(C)c1ccccc1` (stereo unspecified), for which the inhibition is 1.48% (inactive).

In the case of `COCC1CCCN(Cc2cn[nH]c2-c2cc3ccccc3o2)C1` (stereo unspecified), the inhibition is 11.4% (inactive).

On to `Cc1cccc(N(CC(=O)N=Nc2c(O)[nH]c3ccccc23)S(C)(=O)=O)c1C`, for which the inhibition was 95.3% (active).

As to `CCOC(=O)/C(N=Nc1cc(C(=O)O)cc(C(=O)O)c1)=C(\O)CCl`, the inhibition is 50% (active).

On to `CS(=O)(=O)N(Cc1ccccc1Cl)c1ccc(C(=O)NCc2cccnc2)cc1`, for which the inhibition is 1.77% (inactive).

Regarding `CC(C)c1nc(CNC(=O)CC2C(=O)NCCN2Cc2ccoc2)cs1` (stereo unspecified), the inhibition was -2.52% (inactive).

Take `COc1ccc(C(=O)NC(=S)NNC(=O)CCc2ccccc2)cc1`: the inhibition is 93.2% (active).

As to `COc1ccc(Cc2nnc(SCC(=O)c3cccc([N+](=O)[O-])c3)n2C)cc1`, the inhibition is 7.37% (inactive).

`Cc1ccc(C(=O)OC2CCCN(C)C2)cc1` (stereo unspecified): the inhibition was -6.05% (inactive).

With `CC(Sc1cccc[n+]1[O-])C(=O)Nc1cccc(S(=O)(=O)N2CCOCC2)c1` (stereo unspecified), the inhibition is -4.48% (inactive).

Regarding `CCn1c(N)c(Br)c(=O)[nH]c1=O`, the inhibition was -8.78% (inactive).

As to `CC(C)NC(=S)Nc1cccc2cnccc12`, the inhibition is -1.24% (inactive).

With `NS(=O)(=O)c1cccc(NC(=O)COC(=O)/C=C/c2ccco2)c1`, the inhibition was -5.99% (inactive).

Turning to `O=C(NNC(=O)c1ccccc1[N+](=O)[O-])Nc1ccccc1C(F)(F)F`, the inhibition was 0.59% (inactive).

With `CCCn1c(=NC(C)=O)c(C(=O)OCC)cc2c(=O)n3ccccc3nc21`, the inhibition is 7.11% (inactive).

Consider `Cc1ccc(C(=O)N/C(=C/c2cccs2)C(=O)NCC2CCCO2)cc1` (stereo unspecified), for which the inhibition was -3.66% (inactive).

Take `CCC(=O)N(Cc1cc2cc(OC)ccc2[nH]c1=O)c1ccccc1C`: the inhibition was 3.53% (inactive).

Consider `C=CCn1c(-c2sc(-c3ccccc3)nc2C)n[nH]c1=S`, for which the inhibition is -5.29% (inactive).

As for `COc1cc(/C=N/NC(=O)c2ccccc2)ccc1OS(=O)(=O)c1ccccc1`, the inhibition was 1.2% (inactive).

With `COc1cccc(CN2CCNC(=O)C2CC(=O)N(C)CCc2ccccn2)c1` (stereo unspecified), the inhibition is 1.29% (inactive).

Take `CCOc1ccc(N2CC(C(=O)NCCN3C(=O)S/C(=C\c4cccnc4)C3=O)CC2=O)cc1` (stereo unspecified): the inhibition was -4.79% (inactive).

For `COc1cc(/C=C/C(=O)O)cc(S(=O)(=O)Nc2ccccc2SC)c1OC`, the inhibition is 46.9% (inactive).

`O=C(Cc1ccccc1)NC(=S)Nc1ccc(N2CCCCC2)cc1`: the inhibition is -9.12% (inactive).

In the case of `COc1ccccc1CN(C)c1nnnn1-c1ccccc1`, the inhibition is 6.46% (inactive).

With `C=CCOC(=O)C1=C(C)N=C2SCCC(=O)N2C1/C=C/c1ccccc1OC` (stereo unspecified), the inhibition was 7.43% (inactive).

As for `O=C1NC2(CCCCCC2)C(=O)N1CCS(=O)(=O)Oc1ccccc1`, the inhibition was -10.5% (inactive).

Regarding `Cc1ccc(NC(=O)Cn2c(=O)n(CCC(=O)NC3CCN(Cc4ccccc4)CC3)c(=O)c3ccccc32)cc1`, the inhibition is 0.09% (inactive).

Take `Cc1ccc(N=Cc2c(O)cc(C)oc2=O)c(C)c1`: the inhibition is -1.99% (inactive).

For the compound `O=C(/C=C/c1ccccc1)c1ccccc1O`, the inhibition is 9.25% (inactive).

On to `CC1=C(C)CC(C(=O)NC(C)CCc2ccccc2)C(C(=O)O)C1` (stereo unspecified), for which the inhibition is 17.2% (inactive).

With `CCCCOC(=O)c1ccc(NC(c2ccc(C)cc2)P(=O)(OC)OC)cc1` (stereo unspecified), the inhibition was 2.9% (inactive).

With `O=C(O/N=C(/c1ccccc1)c1ccncc1)c1ccccc1[N+](=O)[O-]`, the inhibition was -5.52% (inactive).

As to `Clc1ccc(N/N=C/c2cccs2)nn1`, the inhibition is -2.51% (inactive).

Turning to `COCC(C)NC(=O)c1ccc(Cl)c(Cl)c1` (stereo unspecified), the inhibition was -3.5% (inactive).

Consider `CS(=O)(=O)N1CCC(C(=O)N2CCN(c3ccccc3)CC2)CC1`, for which the inhibition is -3.18% (inactive).

For the compound `COc1ccc(-n2cc(CNC3CCOCC3)c(-c3cccc(F)c3)n2)cc1`, the inhibition is 31.6% (inactive).

`CN(C)c1nnnn1-c1ccc(Cl)cc1`: the inhibition was 2.19% (inactive).

`Cc1ccc(Cn2c(NC(=O)c3ccco3)nc3ccccc32)cc1`: the inhibition is 9.07% (inactive).

For the compound `CCOc1ccc(NS(=O)(=O)c2ccc(C)c(C(N)=O)c2)cc1`, the inhibition was -2.88% (inactive).

In the case of `C=CCn1c(SCc2c(C(=O)OC)sc(N)c2C(=O)OC)nnc1-c1ccc(Cl)cc1`, the inhibition was 50.9% (active).

Take `FC(F)(F)c1cccc(N/N=C/c2ccccc2)c1`: the inhibition was -13.1% (inactive).

`O=C(Nc1ccc2c(c1)OCCO2)C(c1ccc(F)cc1)N1CCCCC1` (stereo unspecified): the inhibition is 58.5% (active).

Turning to `Cc1ccc(Cl)c(NC(=O)CN(C)CC(=O)Nc2ccc(F)c(F)c2F)c1Cl`, the inhibition was 0.59% (inactive).

In the case of `O=C(O)CCC(=O)N(Cc1ccco1)c1nc(-c2ccccc2)cs1`, the inhibition was -11.4% (inactive).
